Screening data as filed in PubChem BioAssay.
Compounds with a hit are over-represented: about 7.9% of the library has one in this group of screens.
KB-3-1 cytotox – kills parental KB-3-1 adenocarcinoma cells; KB-3-1 viability, CellTiter-Glo ATP luminescence, 72 h; Potency, µM (series often up to 46.1 µM), most hits filed as cytotoxic; 400,000 tested, 1.4% active; note: nearly all actives have a fitted effect of over 60% in size
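KB-3-1 parental drug-naive adenocarcinoma cells in DMEM/10% FBS, incubated 72 h at 37 C with pin-transferred compounds across a concentration series. Viability by CellTiter-Glo luminescence; concentration-response curves fitted after normalization.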
SW480 rerep – induces DNA re-replication in SW480 colon adenocarcinoma cells; AID 624297; Potency, µM (top dose mostly 46.1 µM), usual class: activators; SW480 DNA re-replication, Hoechst DNA content imaging, 48 h; 340,000 tested, 1.8% active; note: nearly all actives have a fitted effect of over 55% in size
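Hoechst fluorescence of nuclei (405 nm excitation, 500-530 nm emission) measured by plate-scanning imager after 48 hr compound exposure at 37 C; re-replication scored as increased number of nuclei with elevated intensity.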
KB-V1 MDR tox – KB-V1 MDR subline cytotoxicity. Potency, µM (doses to about 46.1 µM), most hits filed as cytotoxic. 400,000 tested, 3.4% active. AID 1347076. KB-V1 MDR cells viability, CellTiter-Glo, 72 h; note: nearly all actives have a fitted effect of over 60% in size
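Cytotoxicity toward P-gp-expressing KB-V1 cells was determined as loss of CellTiter-Glo luminescence after 72 h at 37 degrees C. Compounds were tested in quantitative HTS format across a concentration range, with curves fitted to normalized data.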
HT1080-NT tox – kills 2HG-producing HT-1080-NT fibrosarcoma cells | HT-1080-NT fibrosarcoma viability, CellTiter-Glo ATP luminescence, 48 h | Potency, µM (doses to about 46.1 µM), most hits filed as cytotoxic | 360,000 tested, 1.6% active;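 note: NT is the 2HG producing partner of a matched IDH1 knockdown line; nearly all actives have a fitted effect of over 55% in size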
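Viability of the 2HG-overproducing fibrosarcoma line after 48 hours of compound exposure at 37 degrees C was determined by luminescence with CellTiter-Glo, and concentration-effect curves were then fitted and categorized.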
HT1080 IDH1KD tx – kills HT-1080 cells with IDH1 knockdown; HT-1080 IDH1 knockdown viability, ATP luminescence, 48 h; Potency, µM (titrated, usually from 46.1 µM), hits mostly cytotoxic; 360,000 tested, 2% active; AID 686971
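CellTiter-Glo luminescence after 48 h compound exposure at 37 degrees C of IDH1-knockdown HT-1080 cells in 5% FBS RPMI. %Activity scaled between DMSO wells and cell-free media wells, with curves fitted and assigned curve classes.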
MCF10A rerep – DNA re-replication induction in MCF 10a cells; AID 624296; Potency, µM (top dose mostly 46.1 µM), hits mostly activators; 350,000 tested, 2.9% active; MCF 10A DNA re-replication, Hoechst nuclear intensity, 48 h; note: nearly all actives have a fitted effect of over 50% in size
Numbers stand for hits; - = inactive; ? = inconclusive; . = no result shown. Calls come from the whole dose curve; as a rule, active = well fitted curve in the direction sought with a large enough effect; inconclusive = small, poorly fitted or top-dose-only effect, or another doubt; inactive = no such curve, though single readings can be large; an effect the other way counts as inactive or inconclusive.

SMILES	KB-3-1 cytotox	SW480 rerep	KB-V1 MDR tox	HT1080-NT tox	HT1080 IDH1KD tx	MCF10A rerep
CCOC(=O)C1CCCN(C/C=C/c2ccccc2)C1 (stereo not given)	-	-	?	-	-	-
O=C(NC1CCCC1)c1c[nH]c2ccc(S(=O)(=O)Nc3cccc(C(F)(F)F)c3)cc2c1=O	-	.	-	.	.	.
COc1cccc(CN(C)CC(=O)NC(=O)NCc2ccccc2)c1	-	-	20.6µM	-	-	-
CC1CCCN(Cc2c(O)ccc3c(=O)c(-c4nc5ccccc5s4)c(N)oc23)C1 (stereo not given)	?	?	?	?	18µM	21µM
Cc1nnc(SCc2cc(=O)[nH]c(/N=C(\N)Nc3ccccc3)n2)s1	?	?	?	?	18µM	18µM
CCc1ccc(OCC(=O)NC(NC(=S)Nc2ccccc2C)C(Cl)(Cl)Cl)cc1 (stereo not given)	?	-	?	16µM	?	18µM
CC1(C)N=C(N)N=C(N)N1CCCCc1ccccc1	1.46µM	-	-	?	0.146µM	-
CCOC(=O)c1[nH]c2ccccc2c1NC(=O)c1ccccc1OCC	1.6µM	.	?	.	.	.
O=C1CCc2cc(S(=O)(=O)Nc3ccc(F)cc3)ccc2N1	-	-	-	-	-	-
COC(=O)C1=CN(c2ccc(N3CCOCC3)cc2)C(N)=C(C#N)C1c1ccc(-c2ccccc2)cc1 (stereo not given)	-	.	-	-	-	.
CCOC(=O)c1c(-n2cnnn2)sc2c1CCCC2	-	-	-	-	-	-
O=C(Nc1ccc(C(F)(F)F)cc1)C1CCCN(S(=O)(=O)c2cccc3cccnc23)C1 (stereo not given)	-	.	-	.	.	.
COc1ccc(CCc2cc(OC)cc(=O)o2)cc1	-	-	-	-	-	-
O=C(c1ccc(S(=O)(=O)N2CCCCC2)cc1)N1CCN(Cc2ccc3c(c2)OCO3)CC1	?	-	2.6µM	-	-	-
COc1ccccc1NC(=S)N1CCN(Cc2ccccc2)CC1	?	-	14.6µM	-	-	-
C[C@H](NC(=O)c1ccco1)C(=O)Nc1nc(-c2ccccn2)cs1	-	?	4.11µM	-	-	-
CCOc1ccc(NC(=O)Cn2nnc(C(=O)Nc3ccc(OCC)cc3)c2N)cc1	-	.	-	.	.	.
Brc1cccc(OCCN2CCc3ccccc3C2)c1	-	-	-	-	-	-
Cc1ccccc1NC(=S)NC(NC(=O)COc1ccccc1)C(Cl)(Cl)Cl (stereo not given)	?	-	?	-	-	-
COc1ccc(NC(=O)N2c3ccc(OC)cc3C(C)=CC2(C)C)cc1	-	-	?	-	-	21µM
Cc1cc(NCCN2CCOCC2)n2nc(C)c(-c3ccc(Cl)cc3)c2n1	?	-	23.1µM	23.1µM	?	-
COc1ccc(CN(C)CC(O)COc2ccc(-c3ccccc3)cc2)cc1OC (stereo not given)	?	?	-	?	21µM	?
O=C(CSC1=Nc2ccccc2C2CC=NN12)Nc1ccc(F)cc1Cl (stereo not given)	-	-	?	-	-	?
Cc1ccc(-c2nn(-c3ccc(F)cc3)c3c2cnc2cc(F)c(F)cc23)cc1	-	.	-	.	.	.
COc1ccc(Cn2nnnc2CN(Cc2cc3ccc(C)cc3[nH]c2=O)C2CCCC2)cc1	-	-	?	?	?	-
SMILES	KB-3-1 cytotox	SW480 rerep	KB-V1 MDR tox	HT1080-NT tox	HT1080 IDH1KD tx	MCF10A rerep
COc1c2ccccc2nc2ccccc12	-	23.1µM	-	-	-	?
CCn1ccc2cc(S(=O)(=O)N3CCCN(C(=O)Nc4ccc(C)cc4)CC3)ccc21	?	.	-	.	.	.
CC(=O)c1c(CC(=O)O)[nH]n(-c2nc3ccccc3s2)c1=O	?	-	?	10µM	10µM	-
O=C(/C=C/c1cccc([N+](=O)[O-])c1)Nc1cccc(NC(=O)c2ccco2)c1	?	-	?	-	-	16µM
CCOc1ccccc1NC(=O)CC1C(=O)NCCN1C(=O)c1ccc(F)cc1 (stereo not given)	-	.	-	.	.	.
Nc1nc2c(-c3ccc(Br)cc3)nnn2c2ccccc12	-	10µM	-	-	-	5.2µM
CC(C)C(Cl)=NOC(=O)Nc1ccc(S(N)(=O)=O)cc1	-	?	-	-	?	2.9µM
